# In PubChem BioAssay (EPA / NIEHS):
# Active and inactive are the calls of the source. The calls were made as follows: active = hit-call score of the fitted dose curve at least 0.9, where 1 is the maximum; inactive = score below 0.9.
# Target: Transcription factor E2F1 (Homo sapiens) (UniProt Q01094)
# Experiment: ATG_E2F_CIS: Attagene CIS-FACTORIAL HepG2 Assay for human E2F Transcription Factor 1 (AID 2282935)
# Conditions: HepG2 Attagene cis-reporter, E2F reporter RNA transcripts; actives raise or lower the signal
# Procedure: ATG_CIS is a cell-based, multiplexed-readout assay that uses HepG2, a human liver cell line, with measurements taken at 24 hours after chemical dosing in a 24-well plate.ATG_E2F_CIS is one of 52 assay component(s) measured or calculated from the ATG_CIS assay. It is designed to make measurements of mRNA induction, a form of inducible reporter, as detected with fluorescence intensity signals by Reverse transcription polymerase chain reaction (RT-PCR) and Capillary electrophoresis technology.Data from the assay component ATG_E2F_CIS was analyzed into 1 assay endpoint. This assay endpoint, ATG_E2F_CIS, was analyzed with bidirectional fitting relative to DMSO as the negative control and baseline of activity. Using a type of inducible reporter, measures of mRNA for gain or loss-of-signal activity can be used to understand the reporter gene at the transcription factor-level as they relate to the gene E2F1. Furthermore, this assay endpoint can be referred to as a primary readout, because this assay has produced multiple assay endpoints where this one serves a reporter gene function. To generalize the intended target to other relatable targets, this assay endpoint is annotated to the dna binding intended target family, where the subfamily is E2F transcription factor.
# Human liver HepG2 cells are transiently transfected with multiple reporter transcription units (MRTUs) in 6-well plates using FuGene 6 reagent (Roche; 3 ml FuGene/1 mg DNA). The MRTU constructs are regulated by a cis-regulating element (promoter). […] A major difference between the CIS and TRANS system is that in CIS activities of endogenous TFs are measured, whereas the TRANS assay evaluates changes in activities of exogenous, chimeric NR-Gal4 proteins. […] At the end of 24 hour incubation, total RNA was isolated using TriZol reagent (Invitrogen). The isolated RNA is then reverse-transcribed using oligo(dT) primer and Mo-MLV reverse transcriptase (Invitrogen) with DNAse I (Ambion) treatment for 30 min. The one-tenth of the produced cDNA was amplified by PCR using Taq DNA polymerase (Invitrogen) and two reporter sequence-specific primers. The PCR products were fluorescently labeled by primer extension with 6-arboxyfluorescein (6-FAM) 5'-labeled reporter sequence-specific primer (2 min at 95 C, 20 s at 68 C and 10 min at 72 C) and these products were digested with 5U of HpaI (New England Biolabs) for 2h at 37 C. The fragments were purified using Qiaquick PCR columns (Qiagen), analyzed on an ABI 3130xL genetic analyzer (Applied Biosystems) with peak positions identified by using a set of X-rhodamine (ROX)-labeled MapMarker1000 molecular weight standards (BioVentures). The raw capillary electrophoresis data was processed using Attagraph software (Attagene).
# Chain of Transcription factor E2F1 (Homo sapiens) (Q01094 whole entry, looked up): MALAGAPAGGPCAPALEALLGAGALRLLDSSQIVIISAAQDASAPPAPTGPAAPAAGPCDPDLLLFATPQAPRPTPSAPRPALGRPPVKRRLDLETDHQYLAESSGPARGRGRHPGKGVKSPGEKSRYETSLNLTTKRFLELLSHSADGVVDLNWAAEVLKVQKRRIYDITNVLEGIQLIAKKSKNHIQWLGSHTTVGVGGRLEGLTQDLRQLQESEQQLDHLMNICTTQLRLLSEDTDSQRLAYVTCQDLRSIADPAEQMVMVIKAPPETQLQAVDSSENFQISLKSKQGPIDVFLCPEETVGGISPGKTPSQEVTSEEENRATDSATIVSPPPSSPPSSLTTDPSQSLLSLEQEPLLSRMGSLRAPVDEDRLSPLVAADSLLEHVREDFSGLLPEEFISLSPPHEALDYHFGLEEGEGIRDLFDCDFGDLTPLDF
row,Structure (SMILES),outcome
1,CCOC(=O)[C@]1(c2ccccc2)Oc2ccccc2[C@@H]1N,inactive
2,N#CC(Br)(Br)C(N)=O,inactive
3,CN(C)[C@@H]1C(=O)C(C(N)=O)=C(O)[C@@]2(O)C(=O)C3=C(O)c4c(O)cccc4[C@@](C)(O)[C@H]3C[C@@H]12,inactive
4,COC(=O)c1ccccc1N,inactive
5,CCC[CH2][Sn]([Cl])([CH2]CCC)[CH2]CCC,inactive
6,OCCCl,inactive
7,CN(C)c1ccc(C(=O)c2ccc(N(C)C)cc2)cc1,inactive
8,CCN(CC)N=O,inactive
9,c1ccc(C2CO2)cc1 (stereo not given),inactive
10,Nc1cc(Cl)cc(C(=O)O)c1Cl,inactive
11,c1ccc2c(c1)-c1cccc3cccc-2c13,inactive
12,O=C(Oc1ccc(Br)cc1)N1CCN2CCC1CC2,inactive
13,O=C(O)C1C2CCC(O2)C1C(=O)O (stereo not given),inactive
14,N#CC(Br)Br,inactive
15,CCCCC(CC)COC(=O)c1ccc(C(=O)OCC(CC)CCCC)c(C(=O)OCC(CC)CCCC)c1 (stereo not given),inactive
16,Oc1ccc2ccc3cccc4ccc1c2c34,inactive
17,OCCOCCO,inactive
18,[Cl-].[Cl-].[Hg+2],inactive
19,Clc1ccc(C(c2ccc(Cl)cc2)C(Cl)(Cl)Cl)cc1,inactive
20,CS(=O)(=O)NC(=O)c1cc(Oc2ccc(C(F)(F)F)cc2Cl)ccc1[N+](=O)[O-],inactive

row,Structure (SMILES),outcome
1,CC(O)CCO (stereo not given),inactive
2,CCCCCCCCn1sccc1=O,inactive
3,ClC1=C(Cl)C2(Cl)C3C(Cl)C=CC3C1(Cl)C2(Cl)Cl (stereo not given),inactive
4,Clc1ccc(Cl)c(Cl)c1,inactive
5,C=CCc1ccc2c(c1)OCO2,inactive
6,CC(C)N(Cc1ccccc1)C(=O)C(C)(C)C,inactive
7,c1ccc(NNc2ccccc2)cc1,inactive
8,CN(C)c1ccccc1,inactive
9,ClC1=C(Cl)[C@]2(Cl)[C@H]3[C@H]([C@@H]4C=C[C@H]3C4)[C@@]1(Cl)C2(Cl)Cl,inactive
10,Nc1ccc(Cc2ccc(N)cc2)cc1,inactive
11,O=P(OCCCl)(OCCCl)OCCCl,inactive
12,Clc1ccccc1Cl,inactive
13,Brc1ccc(Oc2ccccc2)cc1,inactive
14,c1ccc2c(c1)oc1ccccc12,inactive
15,Clc1ccc(C(c2ccc(Cl)cc2)C(Cl)Cl)cc1,inactive
16,CCNS(=O)(=O)C(F)(F)C(F)(F)C(F)(F)C(F)(F)C(F)(F)C(F)(F)C(F)(F)C(F)(F)F,inactive
17,O=C(Nc1ccccc1)c1ccccc1I,inactive
18,CCC(C)c1ccc(O)cc1 (stereo not given),inactive
19,CCCCCCCCOC(=O)c1ccc(C(=O)OCCCCCCCC)c(C(=O)OCCCCCCCC)c1,inactive
20,CC(C)(C)C(O)(CCc1ccc(Cl)cc1)Cn1cncn1 (stereo not given),inactive
